About 79,000 compounds went through this panel and 15% of them were active in at least one assay; those are over-represented in the sample as a whole. Values without a mark were called inactive. Active and inactive are the calls of the source. No stated cut-off is given here; in the data, active means growth inhibition above about 70%; inactive means the rest.

In PubChem BioAssay (NCI) one finds growth inhibition data, which are given here for 40 compounds.

A short description of this assay: NCI Yeast Anticancer Drug Screen. Data for the rad50 strain (AID 155).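 Further: 0% = growth of vehicle-only cultures of the same strain.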 The following applies: S. cerevisiae rad50 strain growth inhibition; at 50.0 µM; active compounds read high. The procedure, abridged: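 A DNA repair-deficient yeast mutant serves as the test organism; compound-induced growth inhibition is calculated against vehicle-treated cells.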
Regarding `CCN(/N=C1\CC2C=CCN(C2)C(=O)Cc2c1[nH]c1ccccc21)S(=O)(=O)c1ccc(C)cc1` (stereo not given), the growth inhibition was 30.9%. `O=C(O)C1CCCCC1C(=O)O.[NH-]C1CCC1.[NH2-].[Pt+2]` (stereo not given): the growth inhibition was 99.2% (active).

Turning to `COC(=O)CCCN1C(=O)c2ccccc2C1=O`, the growth inhibition was -8.15%. On to `COC(=O)N/N=C/c1ccc(NC(C)=O)cc1`, for which the growth inhibition was 7.8%. Next, `O=C1c2cc(Cl)ccc2OCC1Cl` (stereo not given): 37.5%; `O=C1C(Cl)N(c2ccc(Cl)cc2Cl)C1c1c[nH]c2ccccc12` (stereo not given): -14.4%. Consider `CCOC(=O)CNc1nnnn1C1OC(CO)C(O)C1O` (stereo not given), for which the growth inhibition was -2.05%. Consider `Cc1cc(-c2ccccc2)c(C#N)c(=O)[nH]1`, for which the growth inhibition was -4.5%.

Take `COc1ccc(C(=O)N/N=C/c2ccccc2)cc1`: the growth inhibition was 8.3%.

As to `CCCC=NCCCC`, the growth inhibition is -17.1%. For the compound `CCOP(=O)(OCC)/C(C#N)=C\c1ccc(N(C)C)cc1`, the growth inhibition is 13.5%. Next, `Nc1ccc(Cl)cc1[N+](=O)[O-]`: 4.85%.

As to `C[C@@]12C[C@@H](c3ccccc3O1)N1CCCSC1=N2`, the growth inhibition is 20.2%. In the case of `c1ccc2c(C3CO3)c3ccc4ccccc4c3cc2c1` (stereo not given) it was 99% (active); in that of `Cc1cccc(C)c1NC(=O)C(=O)Cc1nc2ccccc2s1`, -12.1%.

Turning to `CC(=O)[C@@]1(O)CC[C@H]2[C@@H]3C[C@H](C)C4=CC(=O)CC[C@]4(C)[C@H]3[C@@H](O)C[C@@]21C`, the growth inhibition was -27.9%. Regarding `C#[N+]CCOP(=O)(OCC1OC(n2cc(C)c(=O)[nH]c2=O)CC1N=[N+]=[N-])O[C@H]1CC[C@@]2(C)C(=CC[C@H]3[C@@H]4CC[C@H](C(C)CCCC(C)C)[C@@]4(C)CC[C@@H]32)C1` (stereo not given in full), the growth inhibition is -18.8%. Consider `COc1c(OCC(O)CN2CCCCC2)c2c(C)coc2c2ccoc12` (stereo not given), for which the growth inhibition was 34.5%. Consider `O=C(CCN1CCOCC1)Nc1ccc(F)cc1F`, for which the growth inhibition is -18.8%. As for `CC(C)(Oc1ccc2c(=O)cc(-c3ccc(Cl)cc3)oc2c1)C(=O)Nc1c(Cl)cccc1Cl`, the growth inhibition was 16.4%. Turning to `COc1ccc(C2=C(Cl)c3cc(OC)c(OC)cc3C2Cl)cc1OC` (stereo not given), the growth inhibition was 41.5%. In the case of `CC(=O)Oc1cccc2ccccc12` it was -23.4%; in that of `O=C(Nc1cccc(O)c1)OC1CCCCC1`, 25.8%; in that of `O=C(c1ccco1)N(C(=S)N1CCN(c2ccccc2)CC1)C1CCCCC1`, 16.4%. `CS/C(c1ccccc1)=[N+](/C)[O-]`: the growth inhibition was 42.6%. Next, `CCN(CC)c1ccccc1S(=O)(=O)O`: -5.45%; `Clc1ccc(/C=C/c2nc3ccccc3s2)cc1Cl`: -13.8%.

Regarding `O=C(O)/C=C\c1cc2c(cc1[N+](=O)[O-])OCO2`, the growth inhibition is 0.4%. Regarding `CCN(Cc1cc(Nc2ccnc3cc(Cl)ccc23)ccc1O)C(=O)N1CCN(C)CC1`, the growth inhibition was 10.7%. For `C(=C\c1ccccn1)/c1ccc(/C=C/c2ccccn2)cc1`, the growth inhibition is -31.2%.

In the case of `COC(=O)c1nc2c(N)nc(-c3ccccc3)nc2nc1N`, the growth inhibition is 8.9%. As to `O=C=Nc1ccc(Cc2ccc(N=C=O)cc2)cc1` (tested in a mixture with another compound), the growth inhibition is -6.55%.

As for `Cc1ccccc1N(CC1CO1)CC1CO1` (stereo not given), the growth inhibition is 10.2%.

Take `COc1cc2c3c(c1)SC(C)C(=O)N3CCN2` (stereo not given): the growth inhibition was -7.85%.

As to `Cc1cccc(N=C(Nc2cccc(C)n2)Nc2cccc(C)n2)n1`, the growth inhibition was 31.3%.

Consider `CCOC(=O)COc1cc2c(cc1C(C)c1cc(OC)c(OC)c(OC)c1)OCO2` (stereo not given), for which the growth inhibition was 34.6%. For `O=C(N/C(=C\c1ccccc1[N+](=O)[O-])c1nc2ccccc2[nH]1)c1ccccc1`, the growth inhibition is -3.4%.

On to `Oc1ccc(C=NCCN=Cc2ccc(O)cc2)cc1`, for which the growth inhibition was 9.55%. As to `NC(=O)NC(c1ccc(O)cc1)c1cc2c(cc1O)OCO2` (stereo not given), the growth inhibition is -4%. On to `C/C(=N/C(=O)NN)c1ccc(Cl)cc1`, for which the growth inhibition was 34.2%.
